{"source": "PubChem BioAssay AID1492", "about": "(National Center for Advancing Translational Sciences (NCATS), 2009)", "note": "Inconclusive results are not listed. Where a call stands in place of a potency, no number is given. Active and inactive are the calls of the source. The call rests on the fitted dose curve; in most records, active means well fitted inhibition curve with a large enough effect; inconclusive means small, poorly fitted or top-dose-only effect; inactive means flat fitted curve, though single readings scatter."}
{"target": "Muscarinic acetylcholine receptor M1 (Rattus norvegicus) (UniProt P08482)", "assay": "Counterscreen Concentration-Response Assay for Antagonists of the Neuropeptide S Receptor: Muscarinic Receptor Calcium Signal Transduction.", "details": "CHO-M1 cells, carbachol-induced calcium fluorescence, FDSS; series mostly up to 20.2 µM", "excerpt": "NIH Chemical Genomics Center [NCGC] NIH Molecular Libraries Probe Production centers Network [MLPCN] MLPCN Grant: X01-DA026210-01 Assay Submitter (PI): Heilig, Markus Alexander NCGC Assay Overview: Neuropeptide S receptor (NPSR), previously known as GPR154, is a recently de-orphanized G protein coupled receptor. Its endogenous ligand is the 20 amino acids peptide Neuropeptide S (NPS). […] NPS and its receptor are found in various tissues. Specifically they are highly expressed in brain areas that have been implicated in modulation of arousal, stress and anxiety. Central administration of NPS in mice produces an unusual profile of activity by inducing wakefulness and arousal, while at the same time suppressing anxiety. Therefore, NPSR may represent a novel drug target for the treatment of sleep and anxiety disorders. To identify NPSR antagonists, we developed a cell-based assay with transfected NPS receptor. NPS can stimulate the production of cAMP as well as release intracellular calcium in Chinese hamster ovary cells stably expressing NPS receptor. This change in intracellular calcium can be detected using a calcium indicator dye on a calcium imaging plate reader system (FDSS). To validate the specific action of compounds on the NPS receptor, a counterscreen was developed that tests compounds' antagonism of M1 muscarinic receptor stimulation by carbachol. The protein, gene and taxonomy linked to this assay refer to Rattus norvegicus, but Chinese Hamster ovary cells were actually used.\nNCGC Assay Protocol Summary: A Chinese hamster ovary (CHO) cell line stably expressing muscarinic acetylcholine M1 receptor (CHO-M1) was obtained from ATCC and maintained in F-12 Kaighn's media (Invitrogen, Carlsbad, CA, 21127) supplemented with 10 % FBS, 100 units/ml penicillin, 100 ug/ml streptomycin and 250 ug/ml geneticin at 37C, 5% CO2 in a humidified atmosphere. Before the assay, aliquots of cells were frozen and stored at -135C. The assay was performed on a FDSS-7000 kinetic plate reader in 1536-well format. The maximums of kinetic fluorescence responses were converted into text files using the instrument's software data export utility. […] AC50 values were determined from concentration-response data modeled with the standard Hill equation. CHO-M1 1536-well FDSS assay protocol: (1) Frozen CHO-M1 cells were thaw, washed once with fresh media and resuspended in F-12 Kaighn's media supplemented with 10 % FBS, 100 units/ml penicillin and 100 ug/ml streptomycin. Cells were plated at 3 ul/well (1200 cells) to black, clear-bottom, tissue-culture treated 1536-well plates, and then cultured at 37C, 5 % CO2 for 16 to 30 hours. (2) Add 3 ul of calcium dye (from High Performance PBX Calcium Assay Kit, BD Biosciences). The calcium dye was prepared according to the manufactory's instruction. (3) Incubation at 37C, 5 % CO2 for 60 min. (4) Add 23 nl/well of compound in DMSO solution. The final titration for each compound was between 0.6 nM and 46 uM. (5) Load plates to FDSS-7000. The following steps were performed on FDSS-7000. (6) Record fluorescent background (Ex 480 nm, Em 520-560 nm) for 10 s. (7) Add 2 ul of stimulation reagent (1X HBSS buffer, 0.1% BSA, 60 nM carbachol). Record antagonist response (Ex 480 nm, Em 520-560 nm) for 180 s. Keywords: MLSMR, MLPCN, NIH Roadmap, qHTS, NCGC, NPS, Neuropeptide S Antagonists"}
{"smiles": "O=C(O)CCCCCNc1nc(=S)[nH]c2ccccc12", "Potency": "inactive"}
{"smiles": "COCCCn1c(SCc2cc(=O)[nH]c3ccccc23)nnc1-c1ccco1", "Potency": "inactive"}
{"smiles": "CCN(CC)S(=O)(=O)c1ccc2c(c1)nc(SC(C)C(N)=O)n2-c1ccc(OC)cc1", "note": "(configuration not stated)", "Potency": "inactive"}
{"smiles": "COc1ccc(C2c3c(ncn(CCN4CCOCC4)c3=N)Oc3ccc4ccccc4c32)cc1OC", "note": "(configuration not stated)", "Potency": "inactive"}
{"smiles": "CN(C)c1ccc(N2CN=C3SCC(=O)N3C2)cc1", "Potency": "inactive"}
{"smiles": "Cc1nn(C(=O)c2cccs2)c(N)c1-c1ccccc1", "Potency": "inactive"}
{"smiles": "CC1CCCc2sc3nc(N4CCN(CCO)CC4)n4ncnc4c3c21", "note": "(configuration not stated)", "Potency": "inactive"}
{"smiles": "C(=C\\c1ccccc1)/C=N/N1CCN(c2ccccn2)CC1", "Potency": "inactive"}
{"smiles": "C=CCNC(=O)/C(C#N)=C/c1cn(-c2ccccc2)nc1-c1ccc(OC)c([N+](=O)[O-])c1", "Potency": "inactive"}
{"smiles": "C=CCn1c(SCCN2C(=O)c3ccccc3C2=O)nc2scc(-c3ccccc3)c2c1=O", "Potency": "inactive"}
{"smiles": "Cn1c(COc2ccccc2)nnc1SCc1cc(=O)[nH]c2ccccc12", "Potency": "inactive"}
{"smiles": "O=C(COC(=O)c1ccccc1C(=O)c1ccc(Cl)c([N+](=O)[O-])c1)NC1CCCCCC1", "Potency": "4.47 µM (active)"}
{"smiles": "Cc1cc(OCC(=O)c2ccc(Br)cc2)ccc1N1C(=O)CCC1=O", "Potency": "inactive"}
{"smiles": "Nn1c(COc2ccccc2)nnc1SCc1cc(=O)[nH]c2ccccc12", "Potency": "inactive"}
{"smiles": "Cc1ccc2oc(-c3cccc(NC(=S)NC(=O)/C=C/c4ccco4)c3)nc2c1", "Potency": "inactive"}
{"smiles": "Cc1ccc(/C=C2\\SC(=S)N(CC(=O)Nc3ncc(Cc4ccccc4Cl)s3)C2=O)cc1", "Potency": "inactive"}
{"smiles": "Cc1ccc(Cn2cc(SCC(=O)Nc3nccs3)c3ccccc32)cc1", "Potency": "inactive"}
{"smiles": "COc1ccc(N(CC(=O)Nc2cccc(SC)c2)S(C)(=O)=O)cc1Cl", "Potency": "inactive"}
{"smiles": "CCC(C)(C)NC(=O)Cc1ccc(C)cc1", "Potency": "inactive"}
{"smiles": "CCC(C)n1c(=O)c(C(=O)Nc2ccccc2S(N)(=O)=O)c(O)c2ccccc21", "note": "(configuration not stated)", "Potency": "inactive"}
{"smiles": "O=c1cc(CNCCCO)c2ccccc2[nH]1", "Potency": "inactive"}
{"smiles": "CC1CCCCN1S(=O)(=O)c1ccc(C(=O)Nc2sccc2C(N)=O)cc1", "note": "(configuration not stated)", "Potency": "inactive"}
{"smiles": "CCC(Sc1ccc2nnc(-c3cccnc3)n2n1)C(=O)O", "note": "(configuration not stated)", "Potency": "inactive"}
{"smiles": "COc1ccccc1-c1nnc(SC2CCc3ccccc3NC2=O)s1", "note": "(configuration not stated)", "Potency": "inactive"}
{"smiles": "O=C(/C(=C/c1ccc(Cl)cc1)c1nc2ccccc2[nH]1)c1cccs1", "Potency": "7.94 µM (active)"}
{"smiles": "CCc1ccc2oc(-c3cc(N)cc(C)c3O)nc2c1", "Potency": "inactive"}
{"smiles": "O=C(/C=C/c1ccco1)NC(=S)Nc1cccc(-c2nc3ccccc3o2)c1", "Potency": "inactive"}
